# Measured values reported in the supplement of paper PMC10849652.
# Of roughly 7,900 targets only a part is listed; those with a hit were picked by preference. About 0.6% of all pairs of compound and target were hits. A number with no mark means an inactive call.
# Assays:
# Assay in all cases: log2 fold change, soluble protein after heating vs DMSO (PISA); higher = thermal stabilisation; K562 cells, 10 uM, 30 min; active = over 0.2 and 3.5 SD of the protein, either way, in both replicates (recomputed)
# [1] = compound: CC1=C(C=C(C=C1)NC(=O)C2=CC(=CC=C2)C(C)(C)C#N)NC3=CC4=C(C=C3)N=CN(C4=O)C
# In short: (§1)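 Values are thermal stability changes relative to control samples and are taken from duplicates. They are stated as log2 fold changes. Before quantification by TMTpro 16plex LC-MS/MS with equalised channel sums, K562 cells at 2×10^6 cells/mL were treated with 10 μM compound for 30 min, heated in aliquots for 3 min across 48°C-58°C, pooled, extracted in PBS with 0.5% NP-40 at 4°C, and centrifuged at 21,000xg for 90 min to give the soluble supernatant.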
# [2] = compound: CC1=C(C=C(C=C1)NC(=O)C2=CC(=CC=C2)N(C)C)NC(=O)C3=CC=C(C=C3)O
# In short: as §1
# [3] = compound: CC1=CC=C(C=C1)SC2=C3C=C(SC3=CN=C2)C(=O)N
# In short: as §1
# [4] = compound: CC1=NC(=CC=C1)C2=C(N=C(N2)C(C)(C)C)C3=CC4=NC=CN=C4C=C3
# In short: as §1
# Nexturastat A = compound: CCCCN(Cc1ccc(C(=O)NO)cc1)C(=O)Nc1ccccc1 [Nexturastat A]
# In short: as §1
# vemurafenib = compound: CCCS(=O)(=O)Nc1ccc(F)c(C(=O)c2c[nH]c3ncc(-c4ccc(Cl)cc4)cc23)c1F [vemurafenib]
# In short: as §1
# [5] = compound: CCCS(=O)(=O)Nc1ccc(F)c(C(=O)c2c[nH]c3ncc(Cl)cc23)c1F
# In short: as §1
# [6] = compound: CCCc1cc(C)[nH]c(=O)c1CNC(=O)c1cc(-c2ccnc(N3CCN(C)CC3)c2)cc2c1cnn2C(C)C
# In short: as §1
# givinostat = compound: CCN(CC)Cc1ccc2cc(COC(=O)Nc3ccc(C(=O)NO)cc3)ccc2c1 [givinostat]
# In short: as §1
# barasertib = compound: CCN(CCCOc1ccc2c(Nc3cc(CC(=O)Nc4cccc(F)c4)[nH]n3)ncnc2c1)CCOP(=O)(O)O [barasertib]
# In short: as §1
# [7] = compound: CC[C@@H]1C(=O)N(C)c2cnc(Nc3ccc(C(=O)NC4CCN(C)CC4)cc3OC)nc2N1C1CCCC1
# In short: as §1
# volasertib = compound: CC[C@@H]1C(=O)N(C)c2cnc(Nc3ccc(C(=O)N[C@H]4CC[C@H](N5CCN(CC6CC6)CC5)CC4)cc3OC)nc2N1C(C)C [volasertib]
# In short: as §1
# [8] = compound: CC[C@H](C)N1C=C(C2=C(C=C(C=C21)C3=CN=C(C=C3)N4CCNCC4)C(=O)NCC5=C(C=C(NC5=O)C)C)C
# In short: as §1
# epoxomicin = compound: CC[C@H](C)[C@@H](C(=O)N[C@@H]([C@@H](C)O)C(=O)N[C@@H](CC(C)C)C(=O)[C@]1(CO1)C)NC(=O)[C@H]([C@@H](C)CC)N(C)C(=O)C [epoxomicin]
# In short: as §1
# [9] = compound: CCn1c(C(=O)N(C2CC2)C2CC2)cc2c3c(ncn3C)c(Nc3cc(C)n(C)n3)nc21
# In short: as §1
# [10] = compound: CCn1cc(-c2ccnc3[nH]c(-c4cccc(CN(C)C)c4)cc23)c(-c2ccc(NC(=O)N(C)C)cc2)n1
# In short: as §1
# [11] = compound: CN(C)CC(=O)Nc1ccc2[nH]c(=O)c3ccccc3c2c1
# In short: as §1
# rosiglitazone = compound: CN(CCOC1=CC=C(C=C1)C[C@H]2C(=O)NC(=O)S2)C3=CC=CC=N3 (racemic) [rosiglitazone]
# In short: as §1
# [12] = compound: CN1C2=C(C3=C1C(=O)N(N=C3)CC4=CC(=CC=C4)N)SC(=C2)S(=O)C
# In short: as §1
# [13] = compound: CN1CCC(CNc2ccc3ncc(-c4cccc(OC(F)(F)F)c4)n3n2)CC1
# In short: as §1
# UniProt Q8N122, sequence (Q8N122 whole entry, looked up): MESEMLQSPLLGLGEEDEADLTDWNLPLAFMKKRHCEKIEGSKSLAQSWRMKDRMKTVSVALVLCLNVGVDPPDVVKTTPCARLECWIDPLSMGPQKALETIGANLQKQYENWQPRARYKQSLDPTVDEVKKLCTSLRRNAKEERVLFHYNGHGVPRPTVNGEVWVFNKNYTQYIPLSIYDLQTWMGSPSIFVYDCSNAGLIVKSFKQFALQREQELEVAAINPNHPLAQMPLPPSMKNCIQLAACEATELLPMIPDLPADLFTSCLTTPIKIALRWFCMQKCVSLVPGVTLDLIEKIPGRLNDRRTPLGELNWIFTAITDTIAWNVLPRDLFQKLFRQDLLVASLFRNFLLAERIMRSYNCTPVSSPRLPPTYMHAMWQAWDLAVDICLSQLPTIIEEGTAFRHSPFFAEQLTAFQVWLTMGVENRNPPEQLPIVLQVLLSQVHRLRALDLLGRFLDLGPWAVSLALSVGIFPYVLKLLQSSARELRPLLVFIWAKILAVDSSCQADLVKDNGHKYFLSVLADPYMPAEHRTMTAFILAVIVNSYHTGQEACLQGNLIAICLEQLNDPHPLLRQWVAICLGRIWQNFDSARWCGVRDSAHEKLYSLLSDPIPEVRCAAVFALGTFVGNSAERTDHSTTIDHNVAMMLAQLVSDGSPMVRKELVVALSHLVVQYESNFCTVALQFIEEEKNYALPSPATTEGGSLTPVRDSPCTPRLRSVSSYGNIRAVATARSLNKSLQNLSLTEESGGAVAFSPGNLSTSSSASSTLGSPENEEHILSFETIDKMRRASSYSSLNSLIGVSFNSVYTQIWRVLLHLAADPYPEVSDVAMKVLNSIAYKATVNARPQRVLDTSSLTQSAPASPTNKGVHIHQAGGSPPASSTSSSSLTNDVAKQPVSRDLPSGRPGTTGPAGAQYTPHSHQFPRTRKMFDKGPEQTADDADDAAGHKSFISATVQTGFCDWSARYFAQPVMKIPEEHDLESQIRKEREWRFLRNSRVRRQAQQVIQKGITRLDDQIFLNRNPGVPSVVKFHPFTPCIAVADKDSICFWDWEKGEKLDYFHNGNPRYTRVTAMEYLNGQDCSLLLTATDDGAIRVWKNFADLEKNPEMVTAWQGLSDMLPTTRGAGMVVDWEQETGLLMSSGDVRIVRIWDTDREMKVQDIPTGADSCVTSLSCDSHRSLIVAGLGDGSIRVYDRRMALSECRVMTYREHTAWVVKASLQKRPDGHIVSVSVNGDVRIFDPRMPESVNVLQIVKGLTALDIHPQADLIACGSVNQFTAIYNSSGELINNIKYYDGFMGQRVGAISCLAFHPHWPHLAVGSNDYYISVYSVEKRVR
# UniProt O95059, sequence (O95059 whole entry, looked up): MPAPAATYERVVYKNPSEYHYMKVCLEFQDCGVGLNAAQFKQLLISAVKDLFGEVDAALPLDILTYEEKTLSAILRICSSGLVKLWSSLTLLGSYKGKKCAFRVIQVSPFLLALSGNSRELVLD
# UniProt Q8NBN7, sequence (Q8NBN7 whole entry, looked up): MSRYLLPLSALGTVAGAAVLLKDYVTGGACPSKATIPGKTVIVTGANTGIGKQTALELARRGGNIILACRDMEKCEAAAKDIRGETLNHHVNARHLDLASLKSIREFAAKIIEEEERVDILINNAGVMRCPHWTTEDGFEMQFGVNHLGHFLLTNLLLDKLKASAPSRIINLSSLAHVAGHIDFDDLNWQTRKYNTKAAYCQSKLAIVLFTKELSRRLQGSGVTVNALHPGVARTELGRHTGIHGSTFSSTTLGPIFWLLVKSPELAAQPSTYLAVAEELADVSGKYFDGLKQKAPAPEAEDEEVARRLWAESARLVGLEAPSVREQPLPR
# UniProt O95470, sequence (O95470 whole entry, looked up): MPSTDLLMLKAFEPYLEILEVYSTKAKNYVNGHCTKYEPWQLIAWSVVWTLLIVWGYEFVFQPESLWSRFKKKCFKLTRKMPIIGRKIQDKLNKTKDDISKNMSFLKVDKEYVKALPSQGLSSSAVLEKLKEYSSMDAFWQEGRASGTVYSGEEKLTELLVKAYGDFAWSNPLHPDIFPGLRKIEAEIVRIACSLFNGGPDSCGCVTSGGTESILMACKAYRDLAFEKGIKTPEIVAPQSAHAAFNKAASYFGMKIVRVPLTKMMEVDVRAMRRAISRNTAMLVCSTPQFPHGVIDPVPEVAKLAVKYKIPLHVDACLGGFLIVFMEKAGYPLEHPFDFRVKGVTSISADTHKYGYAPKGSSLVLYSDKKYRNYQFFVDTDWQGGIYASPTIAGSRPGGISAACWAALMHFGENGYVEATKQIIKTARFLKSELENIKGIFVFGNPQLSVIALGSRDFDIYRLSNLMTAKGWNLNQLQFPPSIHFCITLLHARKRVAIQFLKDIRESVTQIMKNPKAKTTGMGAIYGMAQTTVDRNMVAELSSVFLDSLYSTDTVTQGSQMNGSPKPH
# UniProt O15027, sequence (O15027 whole entry, looked up): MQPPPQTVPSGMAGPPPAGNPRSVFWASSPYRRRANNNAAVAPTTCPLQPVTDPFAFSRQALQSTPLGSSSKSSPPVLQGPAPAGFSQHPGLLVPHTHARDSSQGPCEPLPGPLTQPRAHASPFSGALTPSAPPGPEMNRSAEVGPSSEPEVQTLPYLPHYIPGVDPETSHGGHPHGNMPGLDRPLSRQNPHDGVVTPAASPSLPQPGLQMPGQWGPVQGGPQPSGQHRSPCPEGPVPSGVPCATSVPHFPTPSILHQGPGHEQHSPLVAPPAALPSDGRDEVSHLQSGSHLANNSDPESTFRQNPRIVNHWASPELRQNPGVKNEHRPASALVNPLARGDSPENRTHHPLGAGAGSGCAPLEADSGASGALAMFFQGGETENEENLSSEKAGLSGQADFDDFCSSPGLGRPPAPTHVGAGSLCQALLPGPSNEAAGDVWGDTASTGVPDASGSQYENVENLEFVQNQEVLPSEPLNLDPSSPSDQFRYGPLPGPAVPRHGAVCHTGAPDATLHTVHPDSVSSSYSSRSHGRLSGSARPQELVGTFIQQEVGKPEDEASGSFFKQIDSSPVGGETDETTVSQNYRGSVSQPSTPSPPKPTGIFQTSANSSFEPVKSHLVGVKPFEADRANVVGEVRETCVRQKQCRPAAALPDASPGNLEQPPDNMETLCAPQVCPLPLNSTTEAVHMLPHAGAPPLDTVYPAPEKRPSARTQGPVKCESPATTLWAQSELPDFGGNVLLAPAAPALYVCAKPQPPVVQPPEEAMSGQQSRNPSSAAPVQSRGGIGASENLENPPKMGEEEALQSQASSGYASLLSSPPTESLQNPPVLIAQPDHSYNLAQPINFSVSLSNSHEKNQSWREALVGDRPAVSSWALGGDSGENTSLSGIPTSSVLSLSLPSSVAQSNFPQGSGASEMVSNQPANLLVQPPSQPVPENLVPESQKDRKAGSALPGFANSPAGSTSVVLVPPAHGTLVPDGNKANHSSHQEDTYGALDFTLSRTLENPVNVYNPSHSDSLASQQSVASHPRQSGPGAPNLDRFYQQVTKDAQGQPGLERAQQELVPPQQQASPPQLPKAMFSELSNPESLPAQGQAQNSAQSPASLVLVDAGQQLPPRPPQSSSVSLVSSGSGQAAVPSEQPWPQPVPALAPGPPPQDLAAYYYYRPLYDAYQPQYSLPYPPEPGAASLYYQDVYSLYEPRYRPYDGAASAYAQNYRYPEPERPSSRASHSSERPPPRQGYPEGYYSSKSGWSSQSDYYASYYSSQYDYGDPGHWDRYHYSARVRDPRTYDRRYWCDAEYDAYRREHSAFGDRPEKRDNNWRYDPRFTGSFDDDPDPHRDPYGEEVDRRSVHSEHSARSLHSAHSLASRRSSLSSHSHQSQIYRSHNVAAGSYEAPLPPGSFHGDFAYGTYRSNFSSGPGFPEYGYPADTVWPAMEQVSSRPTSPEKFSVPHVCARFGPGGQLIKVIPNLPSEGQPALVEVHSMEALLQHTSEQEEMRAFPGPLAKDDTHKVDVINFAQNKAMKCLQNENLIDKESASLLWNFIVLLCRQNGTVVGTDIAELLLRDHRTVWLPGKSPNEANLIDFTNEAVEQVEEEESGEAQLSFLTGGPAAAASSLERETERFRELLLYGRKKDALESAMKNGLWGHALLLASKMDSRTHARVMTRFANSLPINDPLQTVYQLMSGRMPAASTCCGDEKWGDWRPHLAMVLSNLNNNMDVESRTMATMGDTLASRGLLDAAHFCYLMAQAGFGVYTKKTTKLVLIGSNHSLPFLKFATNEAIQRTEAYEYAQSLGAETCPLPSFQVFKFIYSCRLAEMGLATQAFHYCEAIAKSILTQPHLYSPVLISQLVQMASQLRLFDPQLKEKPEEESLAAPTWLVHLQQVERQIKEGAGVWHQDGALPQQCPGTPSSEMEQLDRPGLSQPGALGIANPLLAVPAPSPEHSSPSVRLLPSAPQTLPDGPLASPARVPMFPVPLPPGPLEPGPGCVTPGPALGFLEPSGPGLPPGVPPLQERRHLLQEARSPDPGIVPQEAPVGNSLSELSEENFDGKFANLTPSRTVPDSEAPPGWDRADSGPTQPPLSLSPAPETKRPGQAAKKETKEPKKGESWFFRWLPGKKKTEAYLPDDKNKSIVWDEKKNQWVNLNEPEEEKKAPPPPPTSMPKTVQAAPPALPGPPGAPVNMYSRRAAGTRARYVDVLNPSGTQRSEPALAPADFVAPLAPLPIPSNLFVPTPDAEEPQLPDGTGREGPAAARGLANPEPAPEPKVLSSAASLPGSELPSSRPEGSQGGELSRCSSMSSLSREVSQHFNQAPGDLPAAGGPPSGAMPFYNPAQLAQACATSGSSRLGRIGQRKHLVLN
# UniProt Q8IXJ6, sequence (Q8IXJ6 whole entry, looked up): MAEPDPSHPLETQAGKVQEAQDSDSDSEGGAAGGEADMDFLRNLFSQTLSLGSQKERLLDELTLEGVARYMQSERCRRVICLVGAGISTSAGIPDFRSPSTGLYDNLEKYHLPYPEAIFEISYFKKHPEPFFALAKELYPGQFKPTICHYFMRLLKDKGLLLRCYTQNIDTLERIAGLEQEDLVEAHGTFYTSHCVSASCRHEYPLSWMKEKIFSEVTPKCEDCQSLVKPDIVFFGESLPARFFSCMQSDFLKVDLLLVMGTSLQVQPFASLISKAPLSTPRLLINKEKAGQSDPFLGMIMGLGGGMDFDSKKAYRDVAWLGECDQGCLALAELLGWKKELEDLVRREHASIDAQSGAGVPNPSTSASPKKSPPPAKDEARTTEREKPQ
Target,log2 fold change [1],log2 fold change [2],log2 fold change [3],log2 fold change [4],log2 fold change (Nexturastat A),log2 fold change (vemurafenib),log2 fold change [5],log2 fold change [6],log2 fold change (givinostat),log2 fold change (barasertib),log2 fold change [7],log2 fold change (volasertib),log2 fold change [8],log2 fold change (epoxomicin),log2 fold change [9],log2 fold change [10],log2 fold change [11],log2 fold change (rosiglitazone),log2 fold change [12],log2 fold change [13]
RPRD1B (UniProt Q9NQG5),0.007,-0.021,-0.029,0.101,-0.054,0.05,0.07,-0.057,-0.064,0.007,-0.057,-0.245 (active),0.077,0.075,0.009,-0.005,0,0.052,-0.059,-0.077
SLC1A5 (UniProt Q15758),0.007,0.002,0.019,-0.01,-0.053,-0.006,0.012,-0.01,-0.022,-0.04,0.095,0.027,-0.043,-0.001,0.042,-0.014,-0.02,-0.009,-0.114,0.226 (active)
RDH13 (UniProt Q8NBN7),0.011,-0.082,0.045,0.078,-0.046,0.044,0.019,-0.01,-0.002,0.033,-0.154,-0.06,0.06,0.022,0.009,-0.058,0.051,0.013,-0.059,-0.318 (active)
RPP14 (UniProt O95059),0.086,0.01,-0.031,-0.015,0.129,-0.004,0.004,-0.037,-0.116,-0.087,0.079,0.07,-0.048,-0.06,0.013,0.08,-0.04,-0.021,-0.076,0.244 (active)
SIRT2 (UniProt Q8IXJ6),0.014,-0.051,-0.016,0.027,0.004,0.012,-0.022,-0.002,0.004,0.015,0.077,0.624 (active),0.043,-0.015,-0.017,-0.038,0.009,0.033,-0.041,-0.025
SDHC (UniProt Q99643),0.01,0.023,-0.041,0.023,-0.217,0.128,0.038,-0.122,-0.108,-0.04,0.042,0.036,-0.1,0.205,0.018,0,0.264,0.064,-0.068,0.023
RFC3 (UniProt P40938),-0.003,-0.031,0.05,0.058,-0.032,0.048,0.101,0,-0.007,-0.011,-0.008,-0.052,0.047,0.042,0.001,-0.081,0.038,0.05,-0.096,-0.008
SGPL1 (UniProt O95470),-0.036,-0.056,0.014,-0.054,0.031,0.033,-0.036,0.074,-0.035,0.051,0,-0.04,-0.002,-0.066,0.01,0.009,-0.023,-0.061,0.047,0.189
RPS16 (UniProt P62249),0.028,-0.016,-0.087,-0.035,0.11,-0.073,-0.103,0.337,-0.046,-0.053,0.125,0.388,0.044,-0.118,0.026,0.124,-0.085,-0.072,0.112,0.1
SEC16A isoform 5 (UniProt O15027),-0.079,-0.042,0.036,-0.001,0.044,0.035,-0.031,0.061,0.09,0.043,-0.058,-0.271,0.051,-0.04,-0.146,-0.048,0.1,0.06,0.078,-0.047
SDCBP (UniProt O00560),0.007,0.021,0.009,0.025,0.001,0.051,0.041,-0.176,-0.027,-0.039,-0.223,-0.249,0.01,-0.043,0.059,-0.01,-0.061,-0.008,0.045,-0.229
RIPK1 (UniProt Q13546),0.101,-0.043,-0.002,-0.178,0.109,0.054,0.135,0.092,0.094,0.085,-0.069,-0.478 (active),0.12,-0.01,-0.046,0.041,0.08,0.111,0.022,-0.099
RABGAP1L isoform 3 (UniProt Q5R372),0.002,0.018,0.018,-0.005,-0.058,-0.008,0.073,0.03,0.034,0.022,-0.046,-0.107,0.053,0.08,-0.028,-0.034,-0.011,-0.026,0.02,0.025
RPS6KA2 isoform 2 (UniProt Q15349),-0.087,-0.229,0.159,0.011,0.009,0.037,0.026,0.023,-0.148,0.064,-0.136,-0.179,0.034,0.041,0.133,-0.126,0.025,0.072,-0.038,-0.313
RPTOR (UniProt Q8N122),0.009,0.019,0.027,0.025,-0.018,0.017,0.09,0.012,-0.007,-0.007,-0.116,-0.237 (active),0.064,0.034,0.001,-0.08,0.03,0.034,-0.037,-0.197
SACM1L (UniProt Q9NTJ5),0.08,-0.024,-0.004,0.031,-0.03,0.052,0.069,0.043,0.028,0.049,-0.193,-0.534 (active),-0.001,0.019,0.029,-0.019,0.033,0.021,-0.076,0.031
